CYP2C19 inhib = human CYP2C19 inhibition. P33261. CYP2C19 Supersomes, luciferin-H EGE luminescence, 30 min. inhibition, % at 5 µM. hit rate 21% among 96,000. AID 778;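 active means CYP2C19 inhibition above a set limit at 5 µM in the primary screen, cut at about 50% in these data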;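 further: plate controls were negative control wells for no effect and 2.5 mM tranylcypromine positive control for full effect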
Target sequence (P33261 whole entry, looked up): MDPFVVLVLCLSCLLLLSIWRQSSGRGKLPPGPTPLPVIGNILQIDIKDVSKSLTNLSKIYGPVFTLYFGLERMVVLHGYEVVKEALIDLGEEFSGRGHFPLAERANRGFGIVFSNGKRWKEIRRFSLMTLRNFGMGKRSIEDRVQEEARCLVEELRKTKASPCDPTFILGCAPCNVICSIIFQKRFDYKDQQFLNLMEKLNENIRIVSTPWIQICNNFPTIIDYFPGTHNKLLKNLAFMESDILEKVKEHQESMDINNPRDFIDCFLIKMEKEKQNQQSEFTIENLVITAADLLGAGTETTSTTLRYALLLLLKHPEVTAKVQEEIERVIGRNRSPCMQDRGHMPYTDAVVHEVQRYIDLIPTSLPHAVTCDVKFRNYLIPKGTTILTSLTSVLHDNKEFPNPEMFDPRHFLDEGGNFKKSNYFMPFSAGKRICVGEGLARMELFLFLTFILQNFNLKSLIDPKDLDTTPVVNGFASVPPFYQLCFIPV
Mac1 fbg inh = CD11b/CD18-fibrinogen binding inhibition | inhibition, % at 10 µM | P05107+P11215 | hit rate 0.54% among 93,000 | K562 CD11b/CD18 adhesion to fibrinogen, ATPlite luminescence; Mn2+ added to activate the integrin;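 active means primary inhibition of 50% or more at 10 µM, then 40% or more on retest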
CYP2C19 activ = activators of human cytochrome P450 2C19 | AID 1025 | 96,000 tested, under 10 active | recombinant CYP2C19, luciferin-H EGE luminescence; hits give high values; 0 = fully inhibited enzyme, 1 = untreated enzyme | P33261 | activation factor at 5 µM;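 active means activation factor of at least 2 at 5 µM in the primary screen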;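 further: 0 = wells with 2.5 mM tranylcypromine and 1 = vehicle-only wells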
CYP2C9 inhib = inhibitors of human CYP2C9 | P11712 | CYP2C9 Supersomes, luciferin-H conversion, luminescence | inhibition, % at 5 µM | hit rate 20% among 96,000;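 active means blocking of liver enzyme CYP2C9 beyond about 50% at 5 µM, limit read from the data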
CYP2C9 act = increases human cytochrome P450 2C9 activity; recombinant CYP2C9, luciferin-H conversion, luminescence; hits give high values; factor 1 = untreated enzyme, 0 = blocked; activation factor at 5 µM; hit rate 1.4% among 96,000; AID 1024;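 active means activation factor of 2 or more for CYP2C9 at a 5 µM dose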;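 further: 0 = sulfaphenazole-blocked wells and 1 = vehicle-only wells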
CD11b adhes enh = increases human CD11b/CD18 adhesion to fibrinogen; K562 CD11b/CD18 adhesion to fibrinogen, ATPlite luminescence; activation, % at 10 µM; hit rate 0.07% among 93,000; AID 1499;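 active means 10 µM primary screen giving 50% or more activity, confirmed by 40% or more on retest at that dose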
Numbers without * were called inactive; / = not tested or not shown. Only some compounds are listed: those with a hit (about 28% of all), similar ones and a draw of the others.

SMILES | CYP2C19 inhib | Mac1 fbg inh | CYP2C19 activ | CYP2C9 inhib | CYP2C9 act | CD11b adhes enh
Cc1sc2nc(CN(Cc3cccs3)C(=O)NC3CCCCC3)[nH]c(=O)c2c1C | 97* | 22 | 0 | 96* | 0 | -4
O=C(Nn1cnnc1)c1ccccc1-c1ccccc1 | -5 | 9 | 1 | 3 | 1 | -4
O=C(CSc1nc2ccccc2s1)Nc1ccc(N2CCOCC2)c(Cl)c1 | / | 99 | / | / | / | -6
Cn1c(CCNC(=O)c2ccccc2)nc2cc(NC(=O)C3CCCCC3)ccc21 | 10 | -61 | 0.9 | 20 | 0.8 | 1
O=C(CCc1ccccc1)Nc1ccccc1F | 76* | -7 | 0.2 | 25 | 0.8 | -2
Cc1ccc(C)c(-n2c(Cc3cccs3)n[nH]c2=S)c1 | / | 0 | / | / | / | 0
CCCN(CCC)CCCNS(=O)(=O)c1ccc2c(c1)oc(=O)n2C | -12 | 0 | 1.1 | -17 | 1.2 | 0
CCNc1nc(NC(C)C)nc(N(C#N)CCOc2ccc(Cl)cc2Cl)n1 | 77* | 28 | 0.2 | 12 | 0.9 | -4
CN=C(Nc1cc(C)nn1-c1ccccc1)c1ccc(F)cc1 | 92* | -3 | 0.1 | 45 | 0.5 | -2
O=C(c1ccccc1F)N1CCN(c2cccc(C(F)(F)F)c2)CC1 | 91* | 5 | 0.1 | 63* | 0.4 | -2
CCCc1cc(-c2nc(N)ncc2-c2ccc3c(c2)OCCCO3)c(O)cc1OC | 42 | / | 0.6 | 68* | 0.3 | /
O=S(=O)(c1ccccc1)c1nc(-c2ccccc2Cl)oc1NCCN1CCOCC1 | 36 | -18 | 0.6 | 77* | 0.2 | 3
Cc1cccc(C(=O)NCc2nnc3c4ccccc4c(-c4ccccc4)nn23)c1 | / | 5 | / | / | / | 2
CC(=O)c1ccc(N(C)C)c2c(N(C)C)cccc12 | -4 | 0 | 1 | -12 | 1.1 | -2
Cc1ccc(N2C(=O)CSC2c2cccs2)cc1 (configuration not stated) | 77* | -3 | 0.2 | 18 | 0.8 | -2
COc1ccc(C(C(=O)NC2CCCC2)N(C(=O)c2ccco2)c2ccc3c(c2)OCO3)cc1OC (configuration not stated) | -2 | 17 | 1 | 5 | 0.9 | -6
Cc1nc(NC(=S)NC(=O)c2cccs2)sc1C(=O)N(C)C | 19 | -6 | 0.8 | 30 | 0.7 | 1
Cc1ccc(C(C(=O)NCc2ccco2)N(Cc2ccco2)C(=O)CNC(=O)c2ccco2)cc1 (configuration not stated) | 57* | 2 | 0.4 | 36 | 0.6 | -1
CCC1(C)Cc2ccccc2C(Nc2c(C)n(C)n(-c3ccccc3)c2=O)=N1 (configuration not stated) | -8 | -26 | 1.1 | 7 | 0.9 | 0
COCCn1nnnc1C(c1cccc(C(F)(F)F)c1)N1CCN(Cc2ccccc2)CC1 (configuration not stated) | 46 | -5 | 0.5 | 0 | 1 | -3
Cn1c(=O)n(CCc2ccccc2)c(=O)c2c1nc1n2CCCN1Cc1ccccc1 | 11 | -10 | 0.9 | 15 | 0.8 | 4
O=C(OCc1ccccn1)c1ccc(COc2ccccc2Cl)o1 | 61* | -4 | 0.4 | 26 | 0.7 | 4
CCOC(=O)c1ccc(NC2c3ccccc3C(=O)N2c2cccnc2)cc1 (configuration not stated) | 88* | -9 | 0.1 | 75* | 0.2 | 2
Cc1nnc(SCC(=O)Nc2cccc(C(F)(F)F)c2)[nH]c1=O | -6 | -1 | 1.1 | 22 | 0.8 | -7
O=C(CCC(=O)N(Cc1ccco1)C(C(=O)NC1CCCC1)c1ccncc1)Nc1cccnc1 (configuration not stated) | 75* | -4 | 0.3 | 61* | 0.4 | 5
SMILES | CYP2C19 inhib | Mac1 fbg inh | CYP2C19 activ | CYP2C9 inhib | CYP2C9 act | CD11b adhes enh
COc1ccc(OC)c(S(=O)(=O)N2CCC(C(=O)Nc3cccc(C)c3)CC2)c1 | 88* | 6 | 0.1 | -32 | 1.3 | -2
O=C1C2CC=C(Cl)CC2C(=O)N1CCCCCCN1C(=O)C2CC=C(Cl)CC2C1=O (configuration not stated) | 75* | 6 | 0.3 | 82* | 0.2 | 1
Cc1noc(C)c1CSc1nc2ccccc2n1CCc1ccccc1 | 63* | 5 | 0.4 | 62* | 0.4 | 7
O=C(Nc1ccc(F)cc1)C(c1ccccc1)N1CCN(C(=O)c2ccco2)CC1 (configuration not stated) | 22 | -37 | 0.8 | 71* | 0.3 | 0
COc1ccc(CNc2nc(SCc3cc(=O)n4cc(Cl)ccc4n3)nc3ccccc23)cc1 | / | 6 | / | / | / | 13
CCS(=O)(=O)N1CCN(Cc2ccccc2OC)CC1 | 89* | -9 | 0.1 | 15 | 0.8 | 1
C/C(=N/NC(=O)CNC(=O)COc1ccccc1)c1ccco1 | / | -3 | / | / | / | 7
Cc1nn(Cc2ccc(C(=O)Nc3nc4c(C)cccc4s3)o2)c(C)c1Br | 23 | / | 0.8 | 31 | 0.7 | /
CCOC(=O)c1[nH]c2cc(OC)c(OC)cc2c1NC(=O)CN1CCN(c2ccc(OC)cc2)C(C)C1 (configuration not stated) | 9 | 2 | 0.9 | -11 | 1.1 | -3
CCOC(=O)C1CCN(S(=O)(=O)c2cc(Cl)c(C)cc2OC)CC1 | 98* | 5 | 0 | 3 | 1 | 5
Cc1ccc(-c2nnn(CC(=O)NC3CC4CCC3C4)n2)cc1 (configuration not stated) | 10 | -2 | 0.9 | 24 | 0.8 | -2
c1coc(C2Nc3ccccc3-c3nc4ccccc4n32)c1 (configuration not stated) | 80* | -4 | 0.2 | 91* | 0.1 | 2
CCc1cc(=O)oc2cc(C)cc(OC(=O)c3ccco3)c12 | 66* | 11 | 0.3 | 25 | 0.8 | 1
CCC(CO)NC(=O)c1ccc(-c2nn(C)c(=O)c3ccccc23)cc1 (configuration not stated) | 1 | -42 | 1 | 33 | 0.7 | -4
CCOC(=O)c1cnn(-c2nc3c(C)cccc3s2)c1C | -14 | -1 | 1.1 | -8 | 1.1 | -3
C=CCn1c(SCC(=O)Nc2ccc3c(c2)OCO3)nnc1-c1cc(Br)ccc1O | 49 | 4 | 0.5 | 82* | 0.2 | 7
O=C(Nc1ccc(N2CCN(C(=O)c3ccccc3)CC2)c(Cl)c1)c1ccco1 | 41 | -2 | 0.6 | 62* | 0.4 | -2
Cc1cccc(C)c1OCC(O)CN1CCC(CN2C(=O)c3cccc4cccc(c34)C2=O)CC1 (configuration not stated) | 55* | 40 | 0.4 | 58* | 0.4 | -3
COc1ccc(Cl)cc1N(CC(=O)Nc1ccccc1SC)S(C)(=O)=O | 92* | -11 | 0.1 | 86* | 0.1 | 4
CCn1c(CNc2ccc(Cl)cc2)nnc1SCC(=O)NCc1ccccc1 | 67* | -4 | 0.3 | 55* | 0.4 | -3
COc1cc(C)nc2nc(SCc3ccccc3)nn12 | 23 | 1 | 0.8 | -32 | 1.3 | -2

Source: PubChem
